Assay results taken from PubChem BioAssay (EPA / NIEHS).
Records with an inconclusive call do not appear. Activity calls are given as the source filed them. Rule for the calls: active = hit-call score of the fitted dose curve at least 0.9, where 1 is the maximum; inconclusive = response in the unintended direction; inactive = score below 0.9.

The compounds below were run against human Vitamin D Receptor (VDR), VDR (gene 7421) (UniProt P11473) (assay: ATG_VDR_TRANS: Attagene TRANS-FACTORIAL HepG2 Assay for human Vitamin D Receptor (VDR) (AID 2283022)).
Chain of human Vitamin D Receptor (VDR), VDR (gene 7421) (P11473 whole entry, looked up, the tested form may be a part): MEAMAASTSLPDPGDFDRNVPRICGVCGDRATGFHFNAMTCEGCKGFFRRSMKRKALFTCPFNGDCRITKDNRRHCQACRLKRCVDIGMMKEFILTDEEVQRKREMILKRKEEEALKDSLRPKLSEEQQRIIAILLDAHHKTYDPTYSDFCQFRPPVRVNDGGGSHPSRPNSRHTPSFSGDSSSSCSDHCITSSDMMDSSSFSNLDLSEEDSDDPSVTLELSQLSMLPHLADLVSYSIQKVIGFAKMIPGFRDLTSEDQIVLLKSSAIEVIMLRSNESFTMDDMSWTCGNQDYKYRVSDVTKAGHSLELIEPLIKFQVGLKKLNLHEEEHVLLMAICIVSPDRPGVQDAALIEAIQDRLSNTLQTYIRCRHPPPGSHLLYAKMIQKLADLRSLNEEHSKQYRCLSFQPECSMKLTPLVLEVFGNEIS
How it was run: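 HepG2 cells were transiently transfected with multiple GAL4-UAS reporter units, so signal reflects exogenous chimeric receptor-Gal4 activity. After 24 h compound exposure, reporter mRNA was measured by RT-PCR, fluorescent labelling and capillary electrophoresis, fitted for gain of signal versus DMSO.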
With `O=CC(F)(F)C(F)(F)C(F)(F)F` the outcome was “inactive”.
In the case of `O=C1Cc2ccccc2N1c1c(Cl)cccc1Cl`, the outcome is reported as “inactive”.
With `O=CC(F)(F)C(F)(F)C(F)(F)C(F)F` the outcome was “inactive”.
With `CC1COCc2cc3c(cc21)C(C)(C)C(C)C3(C)C` (centres undefined) the AC50 was 128 µM (active).
With `CCCCCCCCCC=CCC1CC(=O)OC1=O` (centres undefined) the outcome was “inactive”.
In the case of `FC(OC(F)(F)C(F)(F)C(F)(F)F)C(F)(F)F` (centres undefined), the outcome is reported as “inactive”.
`CC(C)[C@@H]1CC[C@@H](C)C[C@H]1O` was tested, and the outcome was “inactive”.
In the case of `O=c1cc(-c2ccccc2)oc2ccc3ccccc3c12`, the outcome is reported as “inactive”.
In the case of `CCCCCCCC(OC)OC`, the outcome is reported as “inactive”.
In the case of `CC(C)(O)C(=O)c1ccccc1`, the outcome is reported as “inactive”.
`Nc1cc(Cl)c(-c2cc(Cl)c(N)cc2Cl)cc1Cl` was tested, and the outcome was “inactive”.
For `CCCCCCOC(=O)c1ccc(O)cc1`, the outcome was “inactive”.
In the case of `CCOC(=O)c1nc(C(Cl)(Cl)Cl)n(-c2ccc(Cl)cc2Cl)n1`, the outcome is reported as “inactive”.
`COC(O)c1ccccc1` (centres undefined) was tested, and the outcome was “inactive”.
With `CCC1CO1` (centres undefined) the outcome was “inactive”.
For `CCCCCC(C)OC(=O)COc1ccc(Cl)c2cccnc12` (centres undefined), the outcome was “inactive”.
In the case of `C[N+](C)(CCCNS(=O)(=O)CCC(F)(F)C(F)(F)C(F)(F)C(F)(F)C(F)(F)C(F)(F)F)CC(=O)[O-]`, the outcome is reported as “inactive”.
`COc1ccc(C#N)cc1` was tested, and the outcome was “inactive”.
For `CCO[Si](C)(C)OCC`, the outcome was “inactive”.
`CC(C)c1c(C(=O)Nc2ccccc2)c(-c2ccccc2)c(-c2ccc(F)cc2)n1CC[C@@H](O)C[C@@H](O)CC(=O)O` was tested, and the outcome was “inactive”.
For `CCCC=O`, the outcome was “inactive”.
With `Cc1ccc(C)c(S(=O)(=O)O)c1` the outcome was “inactive”.
`CCO[Si](CCC1CCC2OC2C1)(OCC)OCC` (centres undefined) was tested, and the outcome was “inactive”.
In the case of `C=CCOCC(CO)(CO)CO`, the outcome is reported as “inactive”.
